Experimental data: PubChem BioAssay (NCI)
Compounds without any hit were thinned out: in the full panel of roughly 83,000, 20% have a hit.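 Plates (96-well) were seeded with cells, treated with compound at one concentration, and incubated for 48 hours before percent growth was determined.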 Calls of active or inactive are those of the source. Rule for the calls: active = growth percent below 10; inactive = the rest.

Each molecule was assayed on SF-295 CNS (assay: NCI-60 one-dose screen, 48 h (100 = growth as untreated, 0 = no growth, -100 = all killed)). Conditions: 10 µM.

Row | Structure (SMILES) | growth
1 | COc1cc2cc(C(=O)N3C[C@@H](CCl)c4c3cc(OC(=O)N3CCN(C)[C@@H]5CSSC[C@@H]53)c3ccccc43)[nH]c2c(OC)c1OC | -8.99% (active)
2 | COc1cc2cc(C(=O)N3C[C@@H](CCl)c4c3cc(OC(=O)N3CCN(C(=O)CCC(=O)N5CCN(C)CC5)[C@@H]5CSSC[C@@H]53)c3ccccc43)[nH]c2c(OC)c1OC | -88.5% (active)
3 | COC(=O)c1ccc(-n2cc(CCCN(CCNc3ccnc4cc(Cl)ccc34)C(=O)CCC(=O)O[C@@H]3O[C@@H]4OC5(C)CC[C@H]6[C@H](C)CC[C@@H]([C@H]3C)[C@@]46OO5)nn2)cc1 | 43.8% (inactive)
4 | O=C([Se]C1C=CCCC1)c1ccc(C(=O)[Se]C2C=CCCC2)s1 (stereo not drawn) | -44.2% (active)
5 | O=C(/C=C/c1cccc(Br)c1)c1nc2ccccc2n1Cc1ccc(F)cc1 | 62.9% (inactive)
6 | CC[C@]12C=CCN3CC[C@@]4(c5ccc(OC)cc5N(C)[C@H]4[C@@](O)(C(=O)OC)[C@@H]1OC(=O)CCC[P+](c1ccc(C)cc1)(c1ccc(C)cc1)c1ccc(C)cc1)[C@@H]32 | -89.1% (active)
7 | O=C(NC([Se])=NC1CCCCC1)c1ccccc1 | 8.53% (active)
8 | O=C(/C=C/c1ccc(F)cc1)c1nc2ccccc2n1Cc1ccc(F)cc1 | -10.9% (active)
9 | O=C(/C=C/c1ccccc1)c1nc2ccccc2n1Cc1ccc(Br)cc1 | -71.9% (active)
10 | C=CC[Se]C(=O)c1cncc(C(=O)[Se]CC=C)c1 | -55.8% (active)
11 | COc1ccc(OC)c(/C=C/C(=O)c2nc3ccccc3n2Cc2ccc(F)cc2)c1 | -21.3% (active)
12 | O=C(/C=C/c1ccc(F)cc1)c1nc2ccccc2n1Cc1ccc(Br)cc1 | -87.5% (active)
13 | CC[C@]12C=CCN3CC[C@@]4(c5ccc(OC)cc5N(C)[C@H]4[C@@](O)(C(=O)OC)[C@@H]1OC(=O)CCCC[P+](c1ccc(C)cc1)(c1ccc(C)cc1)c1ccc(C)cc1)[C@@H]32 | -91.8% (active)
14 | CC(C)N=C([Se])NC(=O)c1cccs1 | -14% (active)
15 | CC1=C(CCC=NNC(N)=O)C2=C(C)C3(CC3)[C@@](C)(O)C(=O)C2=C1 | 1.93% (active)
16 | Cc1ccc2[nH]c(=S)n(-c3ccc(F)cc3)c(=O)c2c1 | 98.9% (inactive)
17 | C#CC[Se]C(=O)c1ccc2n[se]nc2c1 | 25.4% (inactive)
18 | CC1=C(COCCOC(=O)c2ccc(S(=O)(=O)F)cc2)C2=C(C)C3(CC3)[C@@](C)(O)C(=O)C2=C1 | -11.8% (active)
19 | CC12CCC3(CCC(=O)NCCCNc4ccnc5cc(Cl)ccc45)[C@@](C)(OO[C@]3(C)O1)O2 | -1.94% (active)
20 | O=C(/C=C/c1ccc(Br)cc1)c1nc2ccccc2n1Cc1ccc(Br)cc1 | -34.9% (active)
21 | COC(=O)CCn1c(-c2ccc(-n3cc(-c4ccc(O[C@H]5O[C@@H]6OC7(C)CC[C@H]8[C@H](C)CC[C@@H]([C@H]5C)[C@@]68OO7)cc4)nn3)cc2)nc2ccccc21 | 21.1% (inactive)
22 | CC1=C(C=O)C2=C(C)C3(CC3)[C@@](C)(O)C(=O)C2=C1 | 70.5% (inactive)
23 | N#C[Se]CC(=O)Nc1cccc(C(F)(F)F)c1 | -72.7% (active)
24 | CCC[Se]C(=O)c1ccc(C(=O)[Se]CCC)s1 | -85.7% (active)
25 | C[C@H]1[C@@H](CC(=O)N[C@@H](Cc2coc3ccccc23)B(O)O)O[C@@H]2OC3(C)CC[C@H]4[C@H](C)CC[C@@H]1[C@@]24OO3 | -88.8% (active)
26 | O=C(/C=C/c1ccco1)c1nc2ccccc2n1Cc1ccc(F)cc1 | 76% (inactive)
27 | COC(=O)C[C@](O)(CCC(C)C)C(=O)O[C@H]1C(OC)=C[C@@]23CCCN2CCc2cc4c(cc2[C@@H]13)OCO4 | -23.6% (active)
28 | C[C@H]1[C@H](OC(=O)CCC(=O)N(CCCc2cn(-c3ccc(C#N)cc3)nn2)CCNc2ccnc3cc(Cl)ccc23)O[C@@H]2OC3(C)CC[C@H]4[C@H](C)CC[C@@H]1[C@@]24OO3 | 53.8% (inactive)
